Drawing on PubChem BioAssay (EPA / NIEHS), this text covers outcome and AC50 for 40 molecules.

Calls of active or inactive are those of the source. Rule for the calls: active = hit-call score of the fitted dose curve at least 0.9, where 1 is the maximum; inactive = score below 0.9.

For orientation: AC50 means the concentration giving half of the maximal activity seen.

Read-out in this assay: CD40, CD40 (gene 958)
Put plainly: BSK_LPS_CD40: BioMAP Diversity Plus: LPS Assay for CD40 Biomarker Activity (AID 2283076). The conditions noted are these: primary human HUVEC with PBMC; actives raise or lower the signal. Here is the method: BSK_LPS is a cell-based, multiplexed-readout assay that uses umbilical vein endothelium and peripheral blood mononuclear cells, a human vascular primary cell co-culture, with measurements taken at 24 hours after chemical dosing in a 96-well plate.BSK_LPS_CD40 is an assay component measured in the BSK_LPS assay. It measures CD40 antibody related to regulation of gene expression using ELISA technology.Data from the assay component BSK_LPS_CD40 was analyzed into 1 assay endpoint. This assay endpoint, BSK_LPS_CD40, was analyzed with bidirectional fitting relative to DMSO as the negative control and baseline of activity. Using a type of binding reporter, gain or loss-of-signal activity can be used to understand changes in the signaling as they relate to the gene CD40. Furthermore, this assay endpoint can be referred to as a primary readout, because this assay has produced multiple assay endpoints where this one serves a signaling function. To generalize the intended target to other relatable targets, this assay endpoint is annotated to the cytokine intended target family, where the subfamily is inflammatory factor.
The levels of cell surface (or secreted, indicated by the prefix "s") biomarker endpoints were measured by ELISA. Overt cytotoxicity to cells in confluent adherent cultures (all systems other than the BT system) was assessed by measuring total protein levels using sulforhodamine B (SRB) staining in parallel cultures at the time of biomarker measurements, indicated as SRB endpoints. For proliferation assays for adherent cell types, individual cell types are cultured at sub-confluence and relative cell numbers quantified by SRB staining at time points optimized for each system (48 h: 3C and CASM3C systems; 72 h: BT and HDF3CGF systems; 96 h: SAg system). SRB was performed by staining cells with 0.1% SRB after fixation with 10% TCA and reading wells at 560 nm.Viability and proliferation of PBMC (T cells) was quantified by Alamar Blue reduction for the SAg and BT systems. For PBMC viability (referred to as PBMC Cytotoxicity within the assay endpoint names), cells were plated (75,000/well in a 96-well plate) and then chemical samples added for 1 h before addition of activators, SEB and TSST-1 (20 ng/mL final concentration each). Cells were incubated for 90 h. Then, Alamar Blue (20 uL/well) (Invitrogen, Cat DAL1100) was added for 6 h, and the plates were read with a fluorescence microplate reader at 546/580 nm (excitation/emission). For PBMC proliferation, cells were plated and activated as above but incubated for only 16 h prior to addition of Alamar Blue. Plates were read after 6 h.
For the molecule `O=CCCCC=O`, the outcome was inactive.

Regarding `CCCCCCCCCCCC[N+](C)(C)C`, the AC50 was 16.9 µM (active).

For the molecule `COc1cccc([C@H](O)C2CCN(CCc3ccc(F)cc3)CC2)c1OC`, the outcome was inactive.

Take `C[C@]12CC[C@@H]3c4ccc(O)cc4CC[C@H]3[C@@H]1CC[C@H]2O`: the result was inactive.

Take `CO[C@H]1/C=C/O[C@@]2(C)Oc3c(C)c(O)c4c(O)c(c(/C=N/N5CCN(C)CC5)c(O)c4c3C2=O)NC(=O)/C(C)=C\C=C\[C@H](C)[C@H](O)[C@@H](C)[C@@H](O)[C@@H](C)[C@H](OC(C)=O)[C@@H]1C`: the result was inactive.

On to `O=C1c2ccccc2C(=O)N1CCc1noc(-c2ccc(CN3CCCCCC3)s2)n1`, for which the outcome was inactive.

Take `COc1ccc2cc(S(=O)(=O)N[C@H](CC(=O)N[C@H](Cc3ccc(CN4[C@H](C)CCC[C@@H]4C)cc3)C(=O)N(C)C(C)C)c3ccc4c(c3)OCO4)ccc2c1`: the AC50 was 11.6 µM (active).

With `CN(C[C@@H](CC[N+]12CCC(C3CCCCC3)(CC1)CC2)c1ccc(Cl)c(Cl)c1)C(=O)c1cc(C(F)(F)F)cc(C(F)(F)F)c1`, the AC50 is 19.1 µM (active).

Consider `CC(C)(O)c1ccc(CNC(=O)c2cccnc2Oc2ccc3nonc3c2)cc1`, for which the outcome was inactive.

With `Cc1cc2c(cc1C(F)(F)F)N(C(=O)Nc1ccc(Oc3cccnc3C)nc1)CC2`, the AC50 is 12.1 µM (active).

As to `CCCOC(=O)c1cc(O)c(O)c(O)c1`, the result was inactive.

With `C[C@]12CC[C@@H]3c4ccc(O)cc4CC[C@H]3[C@@H]1CCC2=O`, the outcome was inactive.

As to `CC1=CC(=O)/C(=C(/C)O)C(=O)O1`, the result was inactive.

For the molecule `c1ccc2n[nH]nc2c1`, the outcome was inactive.

Turning to `NCc1cccc(C2CCN(C(=O)c3ccc(C#Cc4ccccc4F)o3)CC2)c1`, the AC50 was 8.42 µM (active).

For `CC[C@@H]1C[C@H](N(Cc2cc(C(F)(F)F)cc(C(F)(F)F)c2)C(C)=O)c2cc(C(F)(F)F)ccc2N1C(=O)OC(C)C`, the outcome was inactive.

Take `COCC(C)OCC(C)OCC(C)O` (stereo not given): the result was inactive.

In the case of `CN(C)c1ccc(C(=C2C=CC(=[N+](C)C)C=C2)c2ccc(N(C)C)cc2)cc1`, the AC50 is 0.438 µM (active).

Turning to `CC(=O)N1CCN(c2ccc(OC[C@H]3CO[C@](Cn4ccnc4)(c4ccc(Cl)cc4Cl)O3)cc2)CC1`, the AC50 was 11.8 µM (active).

On to `O=c1c(-c2ccc(O)cc2)coc2cc(O)cc(O)c12`, for which the AC50 is 14.3 µM (active).

`Clc1cc(Cl)c2c(c1)N=C1CCCCCN1C2`: the outcome was inactive.

As to `CCN(Cc1cccnc1)C(=O)c1cccc(Cl)c1[C@]1(C)C(=O)N(Cc2ccc(OC)cc2OC)c2ccc(Cl)cc21`, the AC50 was 5.26 µM (active).

In the case of `OCCO`, the result was inactive.

`CCCCCCCCCC(=O)O`: the result was inactive.

For the molecule `COc1cc(C(=O)NC2CCN(C)CC2)ccc1Nc1ncc2c(n1)N(C1CCCC1)CC(F)(F)C(=O)N2C`, the half-maximal activity concentration (AC50) was 10.1 µM (active).

In the case of `OC12N=C(c3ccccc3)SC1Cc1cc(Cl)ccc12` (stereo not given), the AC50 is 16.8 µM (active).

In the case of `CCN(Cc1cccc(S(=O)(=O)O)c1)c1ccc(C(=C2C=CC(=[N+](CC)Cc3cccc(S(=O)(=O)O)c3)C=C2)c2ccccc2S(=O)(=O)[O-])cc1`, the outcome was inactive.

`CN(C)C(=O)C1(N2CCCCC2)CCN(CC[C@@]2(c3ccc(Cl)c(Cl)c3)CN(C(=O)c3ccccc3)CCO2)CC1`: the AC50 is 16.8 µM (active).

Take `O=C(O)Cn1c(=O)n(Cc2ccc(Br)cc2F)c(=O)c2ccc(Cl)cc21`: the outcome was inactive.

With `c1ccc2ccccc2c1`, the outcome was inactive.

For the molecule `CC(C)(C)c1cc(/C=C2\SC(N)=NC2=O)cc(C(C)(C)C)c1O`, the AC50 was 13 µM (active).

As to `CCOC(=O)O[C@H](C)OC(=O)c1ccc2c(c1)cc(C(=O)NC1CCN(C(C)C)CC1)n2Cc1cc(-c2ccc(Cl)s2)on1`, the AC50 is 6.74 µM (active).

Take `CCN(CC)C(=O)c1cc(S(=O)(=O)Cc2ccccc2)c(N2CCC(c3ccccc3)CC2)cc1N(CC)CCN(C)C`: the AC50 was 8.94 µM (active).

For the molecule `O=c1[nH]sc2ccccc12`, the AC50 is 7.06 µM (active).

Regarding `CCCCCCCCN(C)CCCCCCCC`, the result was inactive.

Consider `CN1C(=O)CC[C@H]1c1cccnc1`, for which the outcome was inactive.

`O=C(O)c1ccccc1C(=O)OCc1ccccc1`: the result was inactive.

Consider `Cc1oc2c(NC(=O)c3c(Cl)cccc3Cl)cccc2c1C(C)(C)O`, for which the outcome was inactive.

As for `Cc1c2ccccc2c(C)c2c1ccc1ccccc12`, the AC50 is 15.3 µM (active).

Regarding `Cc1cccc2ccccc12`, the outcome was inactive.
